This passage reports z-score results from PubChem BioAssay AID488969 (Vanderbilt High Throughput Screening Facility, 2010).

The full ranking holds about 110,000 compounds; the median of “z-score” is about -0.1, and the highest 2% start at about 2. This is one part of a sample in which the highest values are shown more often than they occur. The source made the active and inactive calls.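 How the source made its calls: active means z-score in the third read window above 3 or below -3; inactive means the rest.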

The target of the assay is Metabotropic glutamate receptor 8 (Rattus norvegicus) (UniProt P70579). As to the kind of experiment: mGluR8 Gi/Go-coupled signaling modulation – cell-based, rat, thallium flux, HTS, primary screen (AID 488969). Conditions: HEK293 rat mGluR8, GIRK (G protein-gated inwardly rectifying potassium channel) thallium flux, FluoZin2; at 10 µM; stronger effect = higher value; submaximal glutamate (EC20) added with thallium.
Chain of Metabotropic glutamate receptor 8 (Rattus norvegicus) (P70579 whole entry, looked up): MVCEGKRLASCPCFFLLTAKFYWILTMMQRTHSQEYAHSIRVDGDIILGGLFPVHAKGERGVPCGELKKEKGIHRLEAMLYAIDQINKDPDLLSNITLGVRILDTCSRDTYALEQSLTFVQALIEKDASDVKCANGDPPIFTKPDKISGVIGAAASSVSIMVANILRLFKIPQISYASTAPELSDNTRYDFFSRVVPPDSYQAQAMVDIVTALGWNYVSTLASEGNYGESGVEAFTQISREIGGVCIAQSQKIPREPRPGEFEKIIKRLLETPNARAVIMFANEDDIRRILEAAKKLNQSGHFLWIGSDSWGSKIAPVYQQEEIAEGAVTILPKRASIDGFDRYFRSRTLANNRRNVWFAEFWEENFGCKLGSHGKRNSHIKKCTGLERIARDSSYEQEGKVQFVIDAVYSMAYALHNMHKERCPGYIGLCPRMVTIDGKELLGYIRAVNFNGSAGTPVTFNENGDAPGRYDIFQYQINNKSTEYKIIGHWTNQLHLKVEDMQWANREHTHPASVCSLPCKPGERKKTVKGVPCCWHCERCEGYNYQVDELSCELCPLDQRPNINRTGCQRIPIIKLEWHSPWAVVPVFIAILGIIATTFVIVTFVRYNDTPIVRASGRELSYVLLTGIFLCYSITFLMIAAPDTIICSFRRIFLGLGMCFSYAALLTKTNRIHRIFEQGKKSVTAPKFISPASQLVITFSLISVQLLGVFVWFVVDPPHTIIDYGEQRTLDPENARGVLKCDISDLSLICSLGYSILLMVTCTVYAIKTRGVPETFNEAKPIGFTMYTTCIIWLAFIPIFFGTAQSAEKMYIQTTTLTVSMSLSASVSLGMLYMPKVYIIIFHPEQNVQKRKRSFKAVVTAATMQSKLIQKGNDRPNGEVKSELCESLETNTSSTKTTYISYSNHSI
`O=C(O)c1ccccc1SC1CC(=O)N(C2CCCCC2)C1=O` (configuration not stated) had a z-score of -0.0935.

In the case of `CCC1=NN(C(=O)Cc2ccc([N+](=O)[O-])cc2)C(O)(c2ccc(Br)cc2)C1` (configuration not stated), the z-score is -0.206.

Molecule `NNc1nc2ccc(F)cc2s1` returned a z-score of -0.467.

As to `Cc1noc(/C=C/N(C)C)c1S(=O)(=O)NC1CCCCC1`, the z-score is -0.658.

The molecule `CC(=C/c1ccccc1)/C=N/n1c(-c2ccco2)n[nH]c1=S` came in with a z-score of 2.16.

`COc1ccc(CN2C(=O)c3ccccc3C(/C=N/OCc3ccc(Cl)cc3)C2=O)cc1` (configuration not stated) came in with a z-score of 0.378.

Molecule `COc1cccc(C2C(C(N)=O)=C(C)Nc3nc(-c4cccc(Cl)c4)nn32)c1` (configuration not stated) had a z-score of -0.342.

In the case of `Cc1ccc(C2c3c(oc4ccccc4c3=O)C(=O)N2CCCN2CCOCC2)o1` (configuration not stated), the z-score is 0.634.

Turning to `Cc1cccc(NC(=S)NCC(c2cccnc2)N(C)C)c1` (configuration not stated), the z-score is 0.286.

Regarding `Cc1[nH]n2c(=O)cc(-c3ccc([N+](=O)[O-])cc3)nc2c1-c1ccccc1`, the z-score came out at -1.93.

`CCOC(=O)N1CCN(C(=O)CN(c2cc(Cl)ccc2OC)S(=O)(=O)c2ccccc2)CC1` displayed a z-score of -0.359.

For the molecule `COCCn1c(CN(C)Cc2ccccc2)nc2c1c(=O)n(C)c(=O)n2C`, the z-score is -0.377.

`C=CCNC(=O)c1onc(CSc2ccccc2F)c1C(=O)O`: the z-score stood at -0.015.

Molecule `CCCCNc1ccc2nsnc2c1[N+](=O)[O-]` gave a z-score of -0.137.

The molecule `Cc1ccccc1Cn1c(=N)n(CC(=O)c2ccco2)c2ccccc21` returned a z-score of 2.17.

`CSc1ccccc1NC(=O)COc1ccccc1Cl` displayed a z-score of -1.54.

`COc1ccc(NC(=O)CCNC(=O)Cn2cnc3ccccc3c2=O)c(OC)c1` had a z-score of -0.512.

For the molecule `S=C1Nc2ccccc2Sc2ccc(Cl)cc21`, the z-score was 4.1 (active).

On to `CCCC(=O)NC(=S)Nc1ccc(N2CCOCC2)c(Cl)c1`, for which the z-score is 0.242.

In the case of `Cc1ccc(OS(=O)(=O)c2ccccc2)c(/C=N/N=C2\NC(=O)C(C)S2)c1` (configuration not stated), the z-score was -0.426.

The molecule `COc1cccc(Nc2ncnc3ccccc23)c1` came in with a z-score of -0.25.

Molecule `CCCc1cc(-c2nc(-c3ccc(Cl)cc3)cs2)ccn1` registered a z-score of -0.136.

In the case of `Cc1[nH]c2ccccc2c1NC(=O)CN1CCN(Cc2ccc3c(c2)OCO3)CC1`, the z-score worked out at -0.288.

`CCOC(=O)c1[nH]c2ccc(OC)cc2c1NC(=S)N1CCN(c2ccc(F)cc2)CC1` displayed a z-score of 0.623.

The molecule `CN1C(=O)c2cccc(N(C)C)c2C1=O` came in with a z-score of -0.183.

`COc1ccc(S(=O)(=O)NCCCCCC(=O)NCCCN2CCOCC2)cc1` yielded a z-score of 2.89.

As for `O=C(Nc1ccc(Cn2cccn2)cc1)c1ccc(COc2ccccc2Br)cc1`, the z-score amounted to -0.0941.

For `O=C(NCc1cccs1)c1cccnc1Cl`, the z-score was -0.317.

In the case of `Cc1ccc(C(=O)CC(=O)COc2ccc(Cl)cc2)cc1`, the z-score is 5.07 (active).

`Cc1ccc(/C=N/NC(=O)c2cccc([N+](=O)[O-])c2)o1`: the z-score came to -0.121.

Regarding `COC(=O)C1(O)CC(C(C)C)=NN1C(=O)c1ccc(Cl)cc1` (configuration not stated), the z-score is 0.417.

Take `COc1ccc(NC2=NC(=S)N(c3ccccc3C)C23CCCCC3)cc1`: the z-score is 15.4 (active).

With `CCOc1cc2[nH]c(=S)n(C(C)C)c(=O)c2cc1OCC`, the z-score is 9.84 (active).

As to `CCN(c1ccccc1)S(=O)(=O)c1cc(C(=O)Nc2ccc(F)c(F)c2)ccc1F`, the z-score was -0.178.

`CC(=O)/C=C/c1ccc2ccccc2n1` displayed a z-score of 0.038.

The molecule `CCc1ccc(/C=N/NC(=S)NCCc2ccccc2)cc1` had a z-score of 0.0899.

`COc1ccc(/C=N\N=C2/SC(CC(=O)O)C(=O)N2c2ccc(O)cc2)cc1OC` (configuration not stated) displayed a z-score of -0.0449.

In the case of `Cc1nc2nc(-c3ccco3)[nH]n2c(=O)c1Cc1ccccc1`, the z-score was -1.16.

Take `CCC(c1nnc(SCC(=O)Nc2nnc(-c3ccccc3)o2)o1)N(C)C` (configuration not stated): the z-score is -0.0751.

In turn, `O=C(Cn1cc2c(n1)CCCCC2)Nc1c(F)c(F)cc(F)c1F` yielded a z-score of 0.762.

`Cc1ccccc1-n1nc(CSc2nc3ccccc3[nH]2)c(-c2ccccc2)c1N` had a z-score of -0.755.

As to `CCOc1ccc(C(C)=O)cc1N1C(=O)C2C(C1=O)C1C=CC2C12CC2` (configuration not stated), the z-score is 4.92 (active).

`O=C1c2ccccc2NC(c2cn[nH]c2-c2ccccc2)N1O` (configuration not stated) returned a z-score of -0.0761.

In turn, `O=C(Cn1cnc2c(nnn2Cc2ccc(F)cc2)c1=O)N1CCN(c2ccccc2)CC1` yielded a z-score of -0.0198.

As to `CC(C)(C)NC(=O)C(c1ccncc1)N(C(=O)c1csnn1)c1ccccc1` (configuration not stated), the z-score was 6.21 (active).

Molecule `O=C(COc1ccc(F)cc1Br)N1CCc2ccccc21` gave a z-score of -0.0164.

`O=C(Nc1nnc(-c2ccco2)o1)c1ccc2ccccc2c1` gave a z-score of 2.95.

Turning to `CN(C)/C=N/C(=S)Nc1ccc(Br)cc1F`, the z-score is 1.46.

For `CCOC(=O)c1c(NC(=S)Nc2ccc(F)cc2)sc2c1CCC2`, the z-score was -0.154.

Molecule `COC(=O)c1ccc(C2C(Oc3ccc(OC)cc3)C(=O)N2CCc2ccc(OC)c(OC)c2)cc1` (configuration not stated) showed a z-score of -0.234.

`O=C(NCC(=O)N(Cc1ccccc1)C(C(=O)NC1CCCC1)c1cccnc1)c1ccco1` (configuration not stated) gave a z-score of -0.0981.

For `CCCCNC(=S)N/N=C1\CCCCc2ccccc21`, the z-score stood at 2.17.

With `N#Cc1c(N)c(C(=O)c2ccccc2)n2c1CCCC2`, the z-score is -0.142.

For `CCCCCCC(=O)NC(Nc1ccc(S(N)(=O)=O)cc1)C(Cl)(Cl)Cl` (configuration not stated), the z-score was -0.259.

As to `CCOC(=O)C1CCCN(C(=O)COc2ccccc2O)C1` (configuration not stated), the z-score was determined as 0.0285.

Take `Cc1ccc(-c2ccc(/C=C/C(=O)c3ccccc3)o2)cc1`: the z-score is -0.233.

For the molecule `CC(CCc1ccccc1)NC(=O)C(=O)Nc1ccccc1` (configuration not stated), the z-score is -0.109.
